# Laboratory results: PubChem BioAssay (NCI)
# About 79,000 compounds went through this panel and 15% of them were active in at least one assay; those are over-represented in the sample as a whole. Unmarked numbers belong to inactive results. Active and inactive are the calls of the source. Rule as the data show it: active = growth inhibition above about 70%; inactive = the rest. Where a SMILES comes first, the peptide text is derived from it. [ ]: non-standard residue; d: D form. The star is where a group is joined. ξ: configuration not given here. ξF = NC(Cc1ccccc1)C(=O)O; Cbz = O=C(OCc1ccccc1)*; Sar = CNCC(=O)O
# Key:
# [1] = NCI Yeast Anticancer Drug Screen. Data for the rad50 strain (AID 155);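 also: 0% = growth of vehicle-only cultures of the same strain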; details: S. cerevisiae rad50 strain growth inhibition; at 50.0 µM; stronger effect = higher value
# How it was run: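 A DNA repair-deficient yeast mutant serves as the test organism; compound-induced growth inhibition is calculated against vehicle-treated cells.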
# [2] = NCI Yeast Anticancer Drug Screen. Data for the mec2-1 strain (AID 157); details: S. cerevisiae mec2-1 strain, at 50.0 µM, stronger effect = higher value
# How it was run: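 Using mec2-1 yeast: add compound, measure growth, express inhibition versus vehicle-treated cultures.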
# [3] = NCI Yeast Anticancer Drug Screen. Data for the sgs1 mgt1 strain (AID 161);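 also: 0% = growth of cultures given vehicle only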; details: S. cerevisiae sgs1 mgt1 strain, at 50.0 µM, stronger effect = higher value
# How it was run: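 Growth of a repair-deficient yeast mutant was monitored after compound treatment and expressed as inhibition relative to vehicle-treated cultures.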
# [4] = NCI Yeast Anticancer Drug Screen. Data for the cln2 rad14 strain (AID 165);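 also: 0% = growth equal to vehicle treated cultures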; details: S. cerevisiae cln2 rad14 strain, at 50.0 µM, stronger effect = higher value
# How it was run: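 Yeast strain cln2 rad14, bearing defects in cell cycle control and DNA repair, serves as the test system; values reflect growth inhibition compared with vehicle.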
# [5] = NCI Yeast Anticancer Drug Screen. Data for the bub3 strain (AID 167); details: S. cerevisiae bub3 mutant strain, at 50.0 µM, stronger effect = higher value
# How it was run: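 Inhibition values come from growth of compound-treated mutant yeast normalised to vehicle-treated controls.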
# [6] = NCI Yeast Anticancer Drug Screen. Data for the mlh1 rad18 strain (AID 175); details: S. cerevisiae mlh1 rad18 strain growth inhibition; at 50.0 µM; stronger effect = higher value
# How it was run: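 Steps: expose repair-defective yeast to compound; measure growth; express inhibition against vehicle-treated controls.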
SMILES,growth inhibition [1],growth inhibition [2],growth inhibition [3],growth inhibition [4],growth inhibition [5],growth inhibition [6]
O=C(O)c1ccncc1C(=O)O,-4.3%,-9.3%,-17.1%,0.25%,-5.8%,3%
CCC(=O)Oc1ccccc1OC,-28.8%,-7.25%,-6.05%,-0.3%,-31.9%,-16.9%
CCCCCC/C=C/CCCCCCCc1cccc(OC)c1 (tested in a mixture with another compound),3.85%,-5.9%,3.6%,-14.7%,1.25%,12.1%
OC1COC2CC(Nc3ccccn3)OC12 (stereo unspecified),-36.8%,-41.2%,-15.8%,0%,-10.2%,-13.6%
COC1/C=C\OC2(C)Oc3c(C)c(O)c4c(c3C2=O)C(=O)C(Br)=C(NC(=O)/C(C)=C\C=C/C(C)C(O)C(C)C(O)C(C)C(OC(C)=O)C1C)C4=O (stereo unspecified),16.1%,13.8%,22.4%,22.2%,14.8%,20.5%
CC(=O)Oc1ccccc1OC(=S)N(C)C,11.2%,-7.35%,-5.5%,-39.2%,15.8%,-26.8%
O=C1C=C(Nc2ccccc2C(=O)c2ccccc2)c2ccccc2C1=O,18.9%,-30.4%,6.65%,4.9%,14.8%,2.4%
N#Cc1ccc(S(=O)(=O)c2ccc(C#N)cc2)cc1,1%,-17.6%,11.3%,24.4%,12%,-19.4%
CCOC(=O)c1ccc(NN=NC(C)(C)C)cc1,10.8%,-8.5%,-15.2%,-29.2%,-7.3%,-11.1%
CC(=O)NC(C(=O)Nc1ccccc1)=C(C)C,-7.45%,-7.9%,-11.8%,-11.5%,5.25%,0.8%
c1csc(C2N3CCN(CC3)C(c3cccs3)N3CCN2CC3)c1 (stereo unspecified),-1.6%,-16.7%,23.8%,10.1%,-5.25%,3.1%
Cc1ccccc1/C=C/C(=O)O,-0.4%,-9.95%,-0.45%,-13.6%,-24.4%,-12.7%
CC(C)=CC(C)(O)c1nc2ccccc2s1 (stereo unspecified),-2.75%,21.7%,7.25%,-6.95%,1.1%,5.2%
C[n+]1ccc(/C(C#N)=N/O)cc1,-16.4%,-39.9%,-20.6%,20.6%,-25.8%,-28.9%
C=C(C)Cc1c(C)c(Cl)cc(Cl)c1OC(=O)Nc1ccccc1,31.8%,9.6%,30.6%,9.35%,29.9%,19.7%
COc1ccc(CC2COC(=O)C2Cc2ccc(OC)c(OC)c2)cc1OC (stereo unspecified),6.35%,5.95%,-17.6%,-11.6%,8.1%,12.8%
c1ccc(CNC2Cc3ccccc3C2)cc1,19.6%,-10.7%,0.55%,-36.1%,-11.7%,-2.4%
Cc1cc2c(cc1C)-c1nn(-c3ccccc3)c(-c3ccc(Cl)cc3)c1CCO2,27.2%,1.35%,-1.75%,17.9%,-6.2%,3.65%
CC(C)(C)N(O)c1ccc(P(=O)(c2ccccc2)c2ccccc2)cc1,23.4%,15.4%,12.3%,-4.7%,-2.35%,11.8%
CN(C)C=NC1CC(C)(C)NC(C)(C)C1,-18.2%,2.2%,3.1%,-49.1%,13.2%,-12.9%
COc1cc2oc(=O)ccc2cc1CC=C(C)C,-16.1%,-26.2%,-4.1%,-6.35%,2.95%,-21.8%

SMILES,growth inhibition [1],growth inhibition [2],growth inhibition [3],growth inhibition [4],growth inhibition [5],growth inhibition [6]
O=C1/C(=C/c2ccc(O)cc2)CCc2ccc([N+](=O)[O-])cc21,-10.3%,-1.15%,9.45%,13.8%,-0.8%,-55.4%
CC[C@@]12C=CC(=S)N(CCSc3ccccc3)[C@@H]1c1c(n(S(=O)(=O)c3ccc(OC)cc3)c3ccccc13)CC2,-33%,-1.2%,0.95%,-53%,-2.55%,6%
Cn1c(=O)cc(CCl)c2ccccc21,26.9%,26.6%,44%,28.4%,31.7%,52%
CCC(C)C(=O)c1c(O)c(C/C=C(\C)CCC=C(C)C)c(O)c2c(C(O)CC)cc(=O)oc12 (stereo unspecified),21.8%,15.8%,14.7%,18.1%,20.1%,42.9%
CNC(=O)OCc1c(COC(=O)NC)c2n(c1C)CCS2(=O)=O,-1.25%,-18.3%,-8.15%,-9.95%,0.35%,15.2%
COc1c(C)c(C)c(OC(C)=O)c(C)c1Br,-10.2%,-4.9%,-1.95%,-3.1%,-2.1%,-9.3%
CCCCCCP(=O)(CCCCCC)C1CCCCC1,98.1% (active),99.5% (active),99.3% (active),97.6% (active),99% (active),99% (active)
C[n+]1ccc(/C=C/c2ccnc3c(O)cccc23)cc1,17.5%,11.7%,-13.4%,-7.3%,-7.4%,18%
COc1ccc(OC)c(N=Cc2cccs2)c1,14.6%,5.95%,20.9%,15.1%,16.2%,22.1%
OCCN(Cc1ccccc1)C(c1ccccc1)c1ccccc1,98.8% (active),98.9% (active),98.8% (active),98.4% (active),98.5% (active),98.9% (active)
O=Cc1cc(O)ccc1[N+](=O)[O-],11.4%,-19.2%,-9.55%,13.3%,-13.4%,16.1%
CN(CC(=O)NC(Cc1ccccc1)C(=O)O)C(=O)OCc1ccccc1 (stereo unspecified) (Cbz-[Sar]-[ξF]-OH),-16.9%,-7.95%,-1.2%,-6.2%,-16.1%,-10.6%
CCC[C@@H]1C[C@@H](OC(=S)SC)C[C@H]2CCC(=O)N12,-3.1%,-9.6%,-7.85%,-4.9%,44.9%,-16.6%
CCCC(=N)OCC,-3.45%,-27.4%,-20.4%,-0.45%,3.75%,-5.05%
COc1ccc(C)cc1NS(=O)(=O)c1ccccc1,-7.45%,-33.4%,-8.2%,-12.5%,-9.65%,10.4%
NC(N)=NS(=O)(=O)c1ccc(NC(=O)c2cccn3c(=O)c4ccccc4nc23)cc1,-6.9%,-2.5%,30.3%,11.7%,-9.4%,-20.9%
O=C1C/C(=C/c2ccccc2[N+](=O)[O-])C(=O)N1c1ccccc1,16.4%,4.35%,13.4%,-36.1%,3.8%,11.2%
CC1CC[N+](C)([B-](F)(F)F)CC1 (stereo unspecified),0.85%,1.85%,11.5%,-31.1%,2.45%,11.1%
OCC1OC(n2cnc3c(Cl)nc(Nc4ccc(Cl)c(Cl)c4)nc32)CC1O (stereo unspecified),7.45%,-0.2%,-12.9%,-0.4%,-16.9%,66%
Cc1ccccc1C(O)(c1nccn1C)c1nccn1C,8.75%,5.5%,19.9%,9.55%,18.2%,37.3%
